Compound activity (PubChem BioAssay)
This is a sample that favours compounds with a hit; in the whole collection about 11% have one here.
Coupling enz: inhibits coupling enzyme system, counter-screen for aldolase hits; coupling enzyme system counterscreen, AmpLite Red fluorescence; 290,000 compounds, 0.67% hits; AID 2472; activity change, negative = inhibition, % at 58.2 µM, hits read low; in the data active = activity change below about -30%
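Fluorescence at 525 nm excitation and 598 nm emission measured inhibition of the coupled detection system without aldolase. Compounds (at 57.5 uM final) were preincubated 10 min at room temperature with coupling enzyme reagent before a 20 min substrate/AmpLite Red step.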
Tau fibril ThT: inhibitors of human tau fibril formation, thioflavin T binding | P10636 | recombinant tau K18 P301L, heparin-induced fibrillization, ThT fluorescence | Potency, µM (highest dose often 57.4 µM), inactives show at the top dose activity, negative = inhibition, actives largely listed as inhibitors | 270,000 compounds, 2.1% hits | AID 1460; also: potency is read from the fitted curve at half-maximal effect; nearly all actives have a fitted effect of over 55% in size
Target sequence (P10636 561-689 P618L limits assumed): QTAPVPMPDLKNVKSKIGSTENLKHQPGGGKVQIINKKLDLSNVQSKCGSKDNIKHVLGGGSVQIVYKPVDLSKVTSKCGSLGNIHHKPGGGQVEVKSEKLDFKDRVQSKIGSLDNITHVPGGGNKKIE
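Using a mix of unlabeled (15 uM) and Alexa 594-labeled (0.24 uM) tau K18 P301L, heparin-triggered fibrillization over 6 hr at 37 C was scored by ThT fluorescence.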
Sfp PPTase inh: blocks B. subtilis Sfp PPTase activity; Potency, µM, without a hit: largest response in the series, negative = inhibition, hits mostly inhibitors; AID 1490; Q9F4F7; Biochemical Sfp PPTase activity, qHTS; 310,000 compounds, 3.5% hits;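 also: the enzyme is Sfp with the accession as filed and its product quenches rhodamine fluorescence; potency is read from the fitted curve at half-maximal effect; 0% = enzyme reaction without inhibitor and -100% = no enzyme wells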
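Step 1, compound plus 15 nM Sfp-PPTase, 15 min, room temperature. Step 2, add rhodamine-CoA (5 uM) and BHQ-2-YbbR (12.5 uM). Step 3, read 525/598 nm fluorescence at 0 and 30 min.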
Tau fluor counter: counter-screen for tau fibril formation inhibitors. tau K18 P301L (four-repeat tau fragment) Alexa594 fluorescence, heparin fibrillization. Potency, µM (highest dose often 57.7 µM), without a hit: top-dose activity change, negative = decrease. 280,000 compounds, 0.93% hits. AID 1463; also: potency is read from the fitted curve at half-maximal effect; nearly all actives have a fitted effect of over 55% in size
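Human K18 P301L tau (15 uM unlabeled plus 0.24 uM Alexa 594-labeled, final) in 100 mM sodium acetate pH 7 was mixed with compound and 20 uM heparin and incubated 6 hr at 37 C.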
Tau FP inhib: tau fibrillization inhibition (FP); Potency, µM (doses to about 57.7 µM), inactives show top-dose activity, negative = inhibition, usual class: inhibitors; AID 1468; 280,000 compounds, 0.39% hits; K18 P301L tau heparin fibrillization, Alexa594 FP, 6 h; also: potency is read from the fitted curve at half-maximal effect; nearly all actives have a fitted effect of over 55% in size
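K18 P301L tau (15 uM unlabeled/0.24 uM Alexa 594-labeled, final) + compound + heparin 20 uM final; 100 mM NaOAc pH 7; 6 hr 37 C; ThT 30 uM final added, 1 hr RT; FP ex 555/em 632 nm.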
G9a block: blocks human histone lysine methyltransferase G9a; G9a H3K9 monomethylation, AlphaScreen, 2 h; 350,000 compounds, 8.8% hits; Q96KQ7; Potency, µM (doses to about 102 µM), without a hit: top-dose activity, negative = inhibition, usual class: inhibitors; also: potency is read from the fitted curve at half-maximal effect; nearly all actives have a fitted effect of over 75% in size
Target sequence (Q96KQ7 913-1193 limits assumed): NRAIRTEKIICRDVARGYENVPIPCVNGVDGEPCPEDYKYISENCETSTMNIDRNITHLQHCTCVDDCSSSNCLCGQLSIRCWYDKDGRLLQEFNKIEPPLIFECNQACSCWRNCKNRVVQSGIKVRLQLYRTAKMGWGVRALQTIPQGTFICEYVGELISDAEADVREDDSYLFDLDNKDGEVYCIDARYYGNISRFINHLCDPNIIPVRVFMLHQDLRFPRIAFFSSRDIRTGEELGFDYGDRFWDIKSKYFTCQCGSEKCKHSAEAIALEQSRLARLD
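G9a (20 nM) preincubated 15 min RT with compounds, then 500 nM biotinylated H3K9 peptide and 20 uM SAM added; 2 h RT reaction. Monomethyl-H3K9 product detected by AlphaScreen with anti-H3K9me1 antibody, streptavidin donor and anti-rabbit IgG acceptor beads.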
* hit, by the source's call; ? = inconclusive; . = not tested or not shown; [ ] = remark or other dose. Unless noted, calls follow the shape of the dose curve; as a rule, active = well fitted curve in the direction sought with a large enough effect; inconclusive = small, poorly fitted or top-dose-only effect, or another doubt; inactive = no such curve, though single readings can be large; an effect the other way counts as inactive or inconclusive. Unless noted, % is scaled to controls: 0 for no effect and ±100 for the full control effect.

SMILES	Coupling enz	Tau fibril ThT	Sfp PPTase inh	Tau fluor counter	Tau FP inhib	G9a block
Cc1csc(SCc2ccc(C(=O)O)cc2)n1	8	-1%	7%	1%	3%	45µM*
CCOc1ccccc1NC(=O)Cn1c(=O)n(-c2ccc(C)c(C)c2)c(=O)c2c(C)c(C(=O)N(C)C)sc21	.	0%	.	-8%	4%	?
O=C(CCc1nc2ccccc2[nH]1)N1CCc2ccccc2C1	-34*	-6%	5%	-14%	-4%	89µM*
Cc1ccc(C(=O)CSc2nc3cc(C(=O)NC4CCCC4)ccc3c(=O)n2CC2CCCO2)c(C)c1 (centres undefined)	.	-1%	.	-1%	-2%	6%[59 µM]
O=C(NCCc1ccccc1)c1cccc(Br)n1	-1	-15%[81.4 µM]	-18%	-15%[81.3 µM]	-4%[81.3 µM]	-2%
COc1cc(C(CC(=O)Nc2ccc(Br)cn2)N2Cc3ccccc3C2=O)cc(OC)c1OC (centres undefined)	.	12%	.	-2%	-5%	-3%[59 µM]
COCCNC(=O)CSc1nc2sc(C)c(C)c2c(=O)n1-c1ccccc1	5	-9%	21%	-14%	-2%	-11%
CC(C)(C)C1CCc2c(sc(NC(=O)C3c4ccccc4Oc4ccccc43)c2C(N)=O)C1 (centres undefined)	.	7%	.	-11%	?	-16%[59 µM]
Cc1cc(C)nc(N/N=C/c2cc(Br)ccc2O)n1	-5	?	7%	?	2%	11%
COc1cc(-c2cc(C(=O)Nc3ccc(O)cc3)c3ccccc3n2)cc(OC)c1OC	0	?	22µM*	?	-7%	14µM*
CC(C)(C)OC(=O)NC1CC2CCCC(C1)N2Cc1ccccc1 (centres undefined)	6	.	18%	.	.	.
O=C(CSc1nnc(-c2ccc(Br)o2)n1Cc1ccccc1)c1ccccc1F	6	-16%	35µM*	-3%	-7%	4.5µM*
Cc1ccc(OCC(=O)c2cc(C)n(-c3ccccc3)c2C)c([N+](=O)[O-])n1	-2	?	-13%	?	2%	-21%[59 µM]
CC1=C(c2ccc(Cl)cc2)[N+](=O)C(C)(C)N1[O-]	3	?	-4%	-8%	-12%	50µM*
COC(=O)c1cccc(NS(=O)(=O)c2ccc(OC)c(C(=O)N3CCOCC3)c2)c1C	1	.	-1%	.	.	24%
Cc1c(Br)c([N+](=O)[O-])nn1CCCC(=O)Nc1sc2c(c1C#N)CCC2	0	?	22µM*	?	2%	?
COc1cc2c(C#N)c(N3CCCCC3)nc(N)c2c(N)n1	-52*	?	-5%	?	9%	11%
Cc1ccc(C(C)C)c(OCC(=O)Nc2ccc3c(c2)nc(CN2CCCC2)n3C)c1	1	-18%	?	-13%	?	45µM*
O=C(c1ccncc1)N(Cc1ccco1)Cc1cc2ccccc2[nH]c1=O	-1	1%	7%	-2%	3%	-31%
CC(C)(C)C(=O)/C=C/c1ccc(Oc2ccccc2)cc1	-1	-15%	4%	-10%	3%	-10%[2.33 µM]
O=C(Nc1ccc(Nc2ccccc2)cc1)C(Cl)(Cl)Cl	0	?	-25%	7.9µM*[quencher]	7%	?
COc1cccc(/C=N/NC(=S)Nc2cccc(S(=O)(=O)N(C)C)c2)c1	-10	.	10µM*	.	.	8.9µM*
Cc1ccc(/C(O)=C2\C(=O)C(=O)N(C)C2c2ccc(Br)cc2)cc1 (centres undefined)	10	.	11%	.	.	?
CC(C)N=c1scc(-c2cccs2)n1/N=C/c1ccc(O)c(O)c1O	-17	16µM*	11µM*	20µM*[quencher]	?	4µM*
COc1cc2ncnc(Nc3cccc(Br)c3)c2cc1OC	-10	5%	-28%	?	?	.
Cc1ccc(/C=N/Nc2ccc(Cl)c(C(=O)O)c2)s1	7	?	-14%	-13%	9%	?
CC(C)(C)NC(=O)CN(C(=O)CS(=O)CC(=O)Nc1ccc(F)cc1)c1ccccc1 (centres undefined)	2	2%	11%	4%	2%	50µM*
C=CCSc1nc2sc3c(c2c(=O)n1CC)CCc1ccccc1-3	-1	11µM*	1.8µM*	-16%	16µM*	?
OC(COc1ccc(Br)cc1)CN1CCC(Cc2ccccc2)CC1 (centres undefined)	0	.	6%	.	.	79µM*
